From ChEMBL document CHEMBL3988442, “University of Dundee, Small-Polar-MMV Screening Library” (2021) come the findings set out here.

Common to all, as to set-up: scale not given: direction of the effect not stated beside the values
For assay [1], the target named is Protein translocase subunit SecA (Escherichia coli (strain K12)) (UniProt P10408). The assay can be described thus: Assay to Identify E. coli SecA ATPase Inhibitors. In kind it is functional. Particulars: 30 µM.
Assay [2] has as its target T1, Ubiquitin-activating enzyme e1, putative (Leishmania donovani (strain BPK282A1)) (UniProt E9BSI1).
T1 sequence (whole entry): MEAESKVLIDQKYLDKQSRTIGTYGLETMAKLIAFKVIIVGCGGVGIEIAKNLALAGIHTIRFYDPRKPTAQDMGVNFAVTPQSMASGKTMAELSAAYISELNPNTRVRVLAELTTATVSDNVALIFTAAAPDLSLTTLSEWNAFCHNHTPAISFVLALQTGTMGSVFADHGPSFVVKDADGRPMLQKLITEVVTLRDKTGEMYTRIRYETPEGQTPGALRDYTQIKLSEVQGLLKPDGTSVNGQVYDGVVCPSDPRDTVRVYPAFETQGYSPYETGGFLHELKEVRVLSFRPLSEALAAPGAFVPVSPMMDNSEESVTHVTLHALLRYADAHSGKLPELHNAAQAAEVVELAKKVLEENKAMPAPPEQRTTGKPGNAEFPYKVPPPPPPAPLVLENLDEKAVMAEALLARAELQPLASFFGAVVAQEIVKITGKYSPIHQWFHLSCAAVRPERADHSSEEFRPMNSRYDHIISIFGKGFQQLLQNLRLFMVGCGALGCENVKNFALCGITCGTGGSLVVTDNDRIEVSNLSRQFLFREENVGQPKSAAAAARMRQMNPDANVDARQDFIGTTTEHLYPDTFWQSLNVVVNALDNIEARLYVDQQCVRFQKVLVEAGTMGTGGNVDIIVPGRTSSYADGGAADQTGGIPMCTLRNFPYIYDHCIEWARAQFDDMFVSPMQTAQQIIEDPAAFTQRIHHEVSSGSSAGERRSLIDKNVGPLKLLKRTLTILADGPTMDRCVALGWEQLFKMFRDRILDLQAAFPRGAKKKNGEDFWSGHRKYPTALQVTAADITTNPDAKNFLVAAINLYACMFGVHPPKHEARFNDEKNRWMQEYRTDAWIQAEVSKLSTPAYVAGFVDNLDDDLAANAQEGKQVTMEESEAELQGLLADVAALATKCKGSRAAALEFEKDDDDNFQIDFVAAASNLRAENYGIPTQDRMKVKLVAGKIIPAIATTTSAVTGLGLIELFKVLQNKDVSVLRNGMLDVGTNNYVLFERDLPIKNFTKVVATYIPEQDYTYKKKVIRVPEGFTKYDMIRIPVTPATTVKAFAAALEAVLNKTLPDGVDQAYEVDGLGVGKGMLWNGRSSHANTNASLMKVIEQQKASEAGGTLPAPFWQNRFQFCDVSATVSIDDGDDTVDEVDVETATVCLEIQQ
Kind of assay: Leishmania donovani Ubiquitin Activating Enzyme (LdE1). Format: functional. The settings on record: 30 µM.

For assay [3], the target named is T2, Aspartate--tRNA(Asp/Asn) ligase (Mycobacterium tuberculosis (strain ATCC 25618 / H37Rv)) (UniProt P9WFW3). Also: in the data most compounds retested in dose-response had high values.
T2 sequence (whole entry): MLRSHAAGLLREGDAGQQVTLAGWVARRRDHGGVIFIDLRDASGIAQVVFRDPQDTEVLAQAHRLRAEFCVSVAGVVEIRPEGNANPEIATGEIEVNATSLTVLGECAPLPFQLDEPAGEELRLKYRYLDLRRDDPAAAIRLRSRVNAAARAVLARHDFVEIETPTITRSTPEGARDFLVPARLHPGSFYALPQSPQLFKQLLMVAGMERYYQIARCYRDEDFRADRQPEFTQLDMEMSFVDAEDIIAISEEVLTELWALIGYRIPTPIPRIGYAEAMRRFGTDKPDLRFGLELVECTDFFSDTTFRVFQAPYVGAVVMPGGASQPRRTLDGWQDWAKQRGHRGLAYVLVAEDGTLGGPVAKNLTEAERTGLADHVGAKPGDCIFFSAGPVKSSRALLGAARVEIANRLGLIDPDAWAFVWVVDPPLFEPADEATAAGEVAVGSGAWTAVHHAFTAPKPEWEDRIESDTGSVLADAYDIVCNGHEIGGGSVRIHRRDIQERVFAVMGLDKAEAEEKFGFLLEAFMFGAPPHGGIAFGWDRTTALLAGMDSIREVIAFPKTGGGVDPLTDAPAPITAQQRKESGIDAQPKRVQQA
Kind of assay: Assay for Asp RNA synthetase-1 from Mycobacterium tuberculosis. Format: functional. Particulars: 30 µM.

Assay [4] deals with AMP-activated protein kinase, AMPK (Homo sapiens) (UniProt P54646+O43741+P54619+Q9UGJ0+Q9Y478+Q13131+Q9UGI9). Kind of assay: AMP-dependent Kinase enzyme assay. An in vitro enzyme assay that detects ADP turnover that is directly proportional to AMPK activity. This uses naive AMPK that is activated during the assay with MK-8722. Format: functional. The settings on record: 30 µM.

The target in assay [5] is Sialic acid-binding Ig-like lectin 9 (Homo sapiens) (UniProt Q9Y336). The assay can be described thus: Hs-Siglec9 ALPHAscreen SOP 20170721. Particulars: 10 µM.
In another assay the test system is Trypanosoma cruzi. The assay can be described thus: Trypanosoma cruzi phosphomannomutase and mannose-1-phosphate guanylyltransferase assay. The settings on record: 10 µM. In kind it is functional.
In assay [6] the target is T3, Arginase-2, mitochondrial (Homo sapiens) (UniProt P78540).
T3 sequence (whole entry): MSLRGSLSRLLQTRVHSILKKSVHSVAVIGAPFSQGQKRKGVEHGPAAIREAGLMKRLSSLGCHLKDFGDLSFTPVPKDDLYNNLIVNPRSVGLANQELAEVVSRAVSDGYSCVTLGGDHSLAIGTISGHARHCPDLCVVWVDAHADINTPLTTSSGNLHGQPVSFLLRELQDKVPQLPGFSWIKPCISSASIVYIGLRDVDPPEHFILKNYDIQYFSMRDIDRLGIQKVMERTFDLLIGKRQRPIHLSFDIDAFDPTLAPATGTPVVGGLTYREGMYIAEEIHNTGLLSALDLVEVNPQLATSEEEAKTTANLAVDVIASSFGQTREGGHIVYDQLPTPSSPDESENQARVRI
The assay can be described thus: in vitro enzyme assay to detect the production of urea directly proportional to the activity of Arginase II. Also: in the data most compounds retested in dose-response had high values. In kind it is functional. Particulars: 33.3 µM.

The target in assay [7] is T4, Proteasome subunit beta (Trypanosoma cruzi) (UniProt O96673).
T4 sequence (whole entry): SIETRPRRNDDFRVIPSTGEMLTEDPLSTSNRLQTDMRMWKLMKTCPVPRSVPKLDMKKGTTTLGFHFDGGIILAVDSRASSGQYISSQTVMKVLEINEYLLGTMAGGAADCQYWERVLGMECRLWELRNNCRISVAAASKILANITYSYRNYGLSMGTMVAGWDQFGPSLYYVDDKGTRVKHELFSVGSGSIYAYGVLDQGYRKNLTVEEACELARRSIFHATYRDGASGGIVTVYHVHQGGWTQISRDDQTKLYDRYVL
Kind of assay: Trypanosoma cruzi proteasome chymotrypsin-like activity (TcProtChymo) assay. Also: in the data most compounds retested in dose-response had high values. The settings on record: 9.37 µM. Format: functional.

For the next assay, the species on record is Homo sapiens. The assay can be described thus: To identify inhibition of the IFN signalling (Jak-Stat) pathway via expression of an eGFP reporter gene under the control of an IFN-stimulated response element (ISRE) containing MxA promoter. Format: functional. The settings on record: 30 µM.
In assay [8] the target is Shiga toxin 2 (Escherichia coli O157:H7) (UniProt P09385+P09386). Kind of assay: E. coli 0.157:H7 Shiga Toxin SOP - stx2 screening assay. In kind it is functional. Particulars: 30 µM.
Assay [9] deals with T5, Tyrosyl-tRNA synthetase, putative (Trypanosoma cruzi (strain CL Brener)) (UniProt Q4DSP6).
T5 sequence (whole entry): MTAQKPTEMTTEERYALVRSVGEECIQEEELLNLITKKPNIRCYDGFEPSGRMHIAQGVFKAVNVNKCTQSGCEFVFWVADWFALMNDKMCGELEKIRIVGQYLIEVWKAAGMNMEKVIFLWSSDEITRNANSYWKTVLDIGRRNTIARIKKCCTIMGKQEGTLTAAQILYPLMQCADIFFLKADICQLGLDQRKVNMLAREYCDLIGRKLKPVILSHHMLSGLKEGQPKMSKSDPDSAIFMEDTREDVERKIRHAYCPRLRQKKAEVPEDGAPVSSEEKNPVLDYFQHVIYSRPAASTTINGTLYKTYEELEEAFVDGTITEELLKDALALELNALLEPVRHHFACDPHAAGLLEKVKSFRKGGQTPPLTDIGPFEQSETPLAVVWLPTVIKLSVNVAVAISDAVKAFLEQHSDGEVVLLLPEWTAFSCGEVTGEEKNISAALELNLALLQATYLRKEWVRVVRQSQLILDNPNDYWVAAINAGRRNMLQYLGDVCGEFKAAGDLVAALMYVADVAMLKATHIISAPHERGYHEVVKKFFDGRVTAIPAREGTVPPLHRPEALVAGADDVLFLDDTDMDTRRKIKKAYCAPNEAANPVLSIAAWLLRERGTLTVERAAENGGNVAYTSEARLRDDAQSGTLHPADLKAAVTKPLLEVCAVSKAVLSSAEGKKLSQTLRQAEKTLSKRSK
Kind of assay: Trypanosoma cruzi tyrosyl tRNA synthetase (TcYRS) _High Tyrosine SOP. Also: in the data most compounds retested in dose-response had high values. Particulars: 30 µM. Format: functional.

For assay [10], the target named is T5, Tyrosyl-tRNA synthetase, putative (Trypanosoma cruzi (strain CL Brener)). The assay can be described thus: Trypanosoma cruzi tyrosyl tRNA synthetase (TcYRS) SOP. In kind it is functional. Particulars: 30 µM.
Assay [11] deals with Chromo domain-containing protein 1 (Saccharomyces cerevisiae (strain ATCC 204508 / S288c) (Baker's yeast)) (UniProt P32657). Kind of assay: ScCHD-1 Enzyme Inhibition Assay. Also: in the data most compounds retested in dose-response had high values. In kind it is functional. Particulars: 30 µM.

For some assays here: Measured potencies and affinities stand elsewhere.

Chromo domain-containing protein 1 (Saccharomyces cerevisiae (strain ATCC 204508 / S288c) (Baker's yeast)), sequence (P32657 whole entry, the tested form may be a part): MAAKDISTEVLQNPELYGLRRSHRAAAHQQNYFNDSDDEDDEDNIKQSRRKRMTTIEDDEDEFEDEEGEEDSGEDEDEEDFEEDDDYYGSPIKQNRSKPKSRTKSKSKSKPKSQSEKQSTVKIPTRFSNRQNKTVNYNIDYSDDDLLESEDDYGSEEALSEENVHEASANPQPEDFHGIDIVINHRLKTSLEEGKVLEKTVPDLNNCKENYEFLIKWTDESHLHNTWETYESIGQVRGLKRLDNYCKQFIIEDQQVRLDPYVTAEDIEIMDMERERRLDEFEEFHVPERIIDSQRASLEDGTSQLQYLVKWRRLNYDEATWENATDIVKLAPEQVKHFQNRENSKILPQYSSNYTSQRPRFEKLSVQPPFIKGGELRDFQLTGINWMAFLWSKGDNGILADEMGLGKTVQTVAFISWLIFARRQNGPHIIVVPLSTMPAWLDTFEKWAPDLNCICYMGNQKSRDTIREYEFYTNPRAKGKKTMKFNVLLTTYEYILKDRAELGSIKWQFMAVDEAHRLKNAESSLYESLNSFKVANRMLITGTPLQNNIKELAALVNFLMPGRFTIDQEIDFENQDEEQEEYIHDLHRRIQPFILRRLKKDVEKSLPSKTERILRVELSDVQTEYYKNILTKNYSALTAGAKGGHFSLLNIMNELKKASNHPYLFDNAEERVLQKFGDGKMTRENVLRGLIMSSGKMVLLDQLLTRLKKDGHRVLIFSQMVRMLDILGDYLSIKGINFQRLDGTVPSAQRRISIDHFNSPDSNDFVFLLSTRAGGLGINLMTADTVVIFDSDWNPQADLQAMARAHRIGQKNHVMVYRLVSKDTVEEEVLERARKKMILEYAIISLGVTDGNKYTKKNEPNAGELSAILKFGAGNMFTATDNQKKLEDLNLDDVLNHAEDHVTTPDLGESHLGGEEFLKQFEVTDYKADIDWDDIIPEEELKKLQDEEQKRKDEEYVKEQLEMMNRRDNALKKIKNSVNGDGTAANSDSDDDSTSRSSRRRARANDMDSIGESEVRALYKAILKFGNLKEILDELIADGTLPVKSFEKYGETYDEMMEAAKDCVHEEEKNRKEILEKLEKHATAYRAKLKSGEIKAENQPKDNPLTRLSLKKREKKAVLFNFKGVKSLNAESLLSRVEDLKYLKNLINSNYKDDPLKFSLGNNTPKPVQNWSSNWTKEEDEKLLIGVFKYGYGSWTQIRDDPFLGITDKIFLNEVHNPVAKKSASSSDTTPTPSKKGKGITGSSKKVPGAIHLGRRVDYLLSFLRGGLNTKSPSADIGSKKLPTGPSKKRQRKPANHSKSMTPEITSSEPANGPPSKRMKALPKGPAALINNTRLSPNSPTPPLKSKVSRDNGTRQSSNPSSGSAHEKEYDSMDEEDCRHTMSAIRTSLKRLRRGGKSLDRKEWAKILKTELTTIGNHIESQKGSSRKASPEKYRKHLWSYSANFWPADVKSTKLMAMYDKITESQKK
Sialic acid-binding Ig-like lectin 9 (Homo sapiens), sequence (Q9Y336 whole entry): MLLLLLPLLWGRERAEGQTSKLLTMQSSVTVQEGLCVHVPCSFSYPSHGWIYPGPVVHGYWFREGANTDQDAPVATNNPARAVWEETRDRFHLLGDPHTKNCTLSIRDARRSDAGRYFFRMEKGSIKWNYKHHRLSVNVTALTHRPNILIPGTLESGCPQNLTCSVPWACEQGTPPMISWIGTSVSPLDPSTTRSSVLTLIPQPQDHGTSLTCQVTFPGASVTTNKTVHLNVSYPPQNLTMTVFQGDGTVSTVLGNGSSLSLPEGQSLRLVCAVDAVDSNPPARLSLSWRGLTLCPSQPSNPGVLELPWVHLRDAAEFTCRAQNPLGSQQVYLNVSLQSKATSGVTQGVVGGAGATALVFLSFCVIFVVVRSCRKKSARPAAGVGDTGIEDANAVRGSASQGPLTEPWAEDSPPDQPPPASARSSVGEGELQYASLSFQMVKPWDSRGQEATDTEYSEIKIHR
Protein translocase subunit SecA (Escherichia coli (strain K12)), sequence (P10408 whole entry): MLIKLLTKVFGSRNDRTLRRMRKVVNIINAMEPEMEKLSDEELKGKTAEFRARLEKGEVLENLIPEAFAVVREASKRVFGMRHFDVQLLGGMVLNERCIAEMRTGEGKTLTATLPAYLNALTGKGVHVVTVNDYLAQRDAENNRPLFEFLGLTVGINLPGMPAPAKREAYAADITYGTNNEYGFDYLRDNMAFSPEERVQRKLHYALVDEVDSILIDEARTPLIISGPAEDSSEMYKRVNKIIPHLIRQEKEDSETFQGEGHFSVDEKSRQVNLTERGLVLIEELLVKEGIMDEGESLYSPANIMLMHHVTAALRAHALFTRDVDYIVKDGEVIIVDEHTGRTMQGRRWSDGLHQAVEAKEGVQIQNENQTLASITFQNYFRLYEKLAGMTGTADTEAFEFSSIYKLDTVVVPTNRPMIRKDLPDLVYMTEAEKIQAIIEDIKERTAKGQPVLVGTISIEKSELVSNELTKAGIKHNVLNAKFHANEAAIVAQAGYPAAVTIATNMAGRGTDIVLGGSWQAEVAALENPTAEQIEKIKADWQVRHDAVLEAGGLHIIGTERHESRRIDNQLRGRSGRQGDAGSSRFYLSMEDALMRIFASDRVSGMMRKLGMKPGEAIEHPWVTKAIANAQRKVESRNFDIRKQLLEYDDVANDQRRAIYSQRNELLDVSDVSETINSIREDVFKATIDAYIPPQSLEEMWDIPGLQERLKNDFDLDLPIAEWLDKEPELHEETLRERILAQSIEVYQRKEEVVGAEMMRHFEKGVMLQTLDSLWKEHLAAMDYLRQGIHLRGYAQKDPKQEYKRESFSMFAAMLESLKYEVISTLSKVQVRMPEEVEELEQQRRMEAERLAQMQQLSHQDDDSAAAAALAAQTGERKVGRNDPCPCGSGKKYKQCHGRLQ

Turning to `O=C(c1cccnc1)N1C[C@@H]2CC[C@H](C1)N(Cc1ncc[nH]1)C2`, the Percent Effect is -1.65% in [1]; 16.4% in assay [2]; 2.47% in assay [3]; 9.09% in assay [4]; 6.45% in assay [5]; 5.88% with Trypanosoma cruzi. Moreover, the Percent Effect in assay [6] was 5.91%; in assay [7], 11.4%; in the assay listed under Homo sapiens it was 7.79%; in [8] it was -0.806%; in assay [9], 7.53%; in assay [10], 15%. The Percent Effect in assay [11] is -3.77%.

As for `Cc1cc(CN2C[C@@H]3CCCO[C@@H]3[C@H](Nc3ccccn3)C2)no1`, the Percent Effect was -6.36% in [1]; 8.11% in [2]; 1.17% in [3]; 2.41% in [4]; 16.5% in assay [5]; 1.47% with Trypanosoma cruzi. Moreover, the Percent Effect in assay [6] is 4.22%; in [7], 7.3%; in the assay listed under Homo sapiens it was 2.28%; in [8], 10.7%; in assay [9], 5.38%; in [10] it was 16.1%. In addition, in assay [11], the Percent Effect was -5.82%.

Regarding `c1cnc(NC[C@@H]2CCC[C@@H]3CN(Cc4cc[nH]n4)C[C@@H]32)nc1`, the Percent Effect in [1] was -1.01%; in assay [2] it was 10.8%; in assay [3], -0.521%; in assay [4] it was -5.7%; in assay [5], -5.33%; in the assay on Trypanosoma cruzi it was 5.66%. Moreover, the Percent Effect in assay [6] was 4.17%; in assay [7] it was 7.69%; in the assay listed under Homo sapiens, 6.51%; in assay [8], -15%; in assay [9], 10.9%; in assay [10], 15.8%. In addition, the Percent Effect in [11] was -6.02%.

As for `COC[C@@H]1CCC[C@]12CN(Cc1cccc(C)n1)CCO2`, the Percent Effect in assay [1] is 2.73%; in assay [2] it was 4%; in assay [3], 3.92%; in assay [4], 0.13%; in assay [5], -3.4%; in the assay on Trypanosoma cruzi, -8.45%. Moreover, the Percent Effect in assay [6] was 0.528%; in assay [7], 15.3%; in the assay listed under Homo sapiens, 9.81%; in assay [8], -43.1%; in [9], 2.12%; in assay [10], 2.56%. Besides, the Percent Effect in assay [11] was -8.43%.

As to `Cc1cc(N2CCN3CCCCC3C2)n2nc(C)c(C)c2n1` (stereo not given), the Percent Effect in [1] was -1.84%; in assay [2], 6.94%; in assay [3], -12.4%; in assay [4], -4.39%; in [5], -5.54%; in the assay with Trypanosoma cruzi it was -2.43%. In addition, the Percent Effect in [6] is -0.442%; in assay [7], 14.7%; in the assay filed under Homo sapiens, -15.5%; in assay [8], 4.77%; in assay [9], 4.21%; in assay [10] it was 10.3%. Further, in assay [11], the Percent Effect is -3.52%.
